Test results as given in PubChem BioAssay (Tox21).
Values joined by “and” are separate entries in the source; they are usually repeats but may differ in a detail not shown here. Identical values can stand only once. Inconclusive results are not listed. The source holds several records for some structures; these can differ, active in one and inactive in another. Active and inactive are the calls of the source. Unless noted, calls come from the whole dose curve.

Experiments:
[1] = qHTS assay to identify small molecule antagonists of the sonic hedgehog signaling (Shh) pathway (AID 1259369); note: nearly all actives have a fitted effect of over 45% in size; note: potency is the fitted concentration of half-maximal effect
Method in brief: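 Conditioned medium drives Shh signalling in 3T3Gli1-Luc cells; compounds in DMSO co-applied, 24hr at 37 C, then luciferase luminescence.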

[2] = qHTS assay to identify small molecule agonists of the androgen receptor (AR) signaling pathway in the presence of an antagonist - cell viability counter screen (AID 1259379; active = well fitted curve in the direction sought with a large enough effect in the repeat runs; an effect the other way counts as inactive or inconclusive; note: nearly all actives have a fitted effect of over 25% in size; note: potency is the fitted concentration of half-maximal effect)
Method in brief: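 A CellTiter-Fluor read-out measured viability of MDA-kb2 reporter cells (MMTV promoter with AR and GR response elements). Treatment: nilutamide 3.0uM final with compounds at 15 concentrations, 16 hr, 37C, 0% CO2.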

[3] = qHTS assay to identify small molecule agonists of the estrogen receptor beta (ER-beta) signaling pathway - cell viability counter screen (AID 1259380; active = well fitted curve in the direction sought with a large enough effect in the repeat runs; an effect the other way counts as inactive or inconclusive; note: nearly all actives have a fitted effect of over 30% in size; note: potency is the fitted concentration of half-maximal effect)
Method in brief: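 Cells used were ER-beta-UAS-bla HEK293T in medium with 2% charcoal-stripped FBS. They were treated for 16 hr at 37C. Viability came from CellTiter-Glo luminescence.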

[4] = target: Androgen receptor (Homo sapiens) (UniProt P10275); assay: qHTS assay to identify small molecule agonists of the androgen receptor (AR) signaling pathway in the presence of an antagonist (AID 1259381); note: nearly all actives have a fitted effect of over 15% in size
Method in brief: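 Using human MDA-kb2 cells with an MMTV promoter–luciferase construct (AR and GR response elements), agonist activity is scored under 3.0uM nilutamide (final) co-treatment; 16hr incubation, 37C, luminescence readout via ONE-Glo.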

[5] = qHTS assay to identify small molecule antagonists of the estrogen receptor beta (ER-beta) signaling pathway - cell viability counter screen (AID 1259382; active = well fitted curve in the direction sought with a large enough effect in the repeat runs; an effect the other way counts as inactive or inconclusive; note: series mostly up to about 92 µM; nearly all actives have a fitted effect of over 55% in size)
Method in brief: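 Agonist-stimulated (1nM E2) ER-beta-UAS-bla HEK293T cells are incubated with library compounds for 16 hr at 37C. Cell viability is then assessed in the reporter-assay wells by adding CellTiter-Glo and reading luminescence after 30 min.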

[6] = target: Estrogen receptor (Homo sapiens) (UniProt P03372); assay: qHTS assay to identify small molecule agonists of the estrogen receptor alpha (ER-alpha) signaling pathway in the presence of an antagonist (AID 1259383); note: top concentration of the series differs between compounds; nearly all actives have a fitted effect of over 15% in size
Method in brief: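 Using VM7Luc4E2 cells seeded 24hr before treatment, antagonist ICI-182,780 (10.0nM final) was added, followed by compounds at 15 concentrations. Plates incubated 22hr; ONE-Glo luminescence quantified reporter activity.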

[7] = target: Thyrotropin receptor (Homo sapiens) (UniProt P16473); assay: qHTS assay to identify small molecule antagonists of the thyroid stimulating hormone receptor (TSHR) signaling pathway (AID 1259385); note: nearly all actives have a fitted effect of over 20% in size; note: potency is the fitted concentration of half-maximal effect
Method in brief: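 TSHR-HEK293 cells (800/well) plated 18 h, then compounds with Ro20-1724 and TSH at 1.5 ng/mL final, 30 min at room temperature. cAMP quantified by HTRF (cAMP-d2/anti-cAMP-cryptate, 1 h); 15 concentrations in triplicate.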

[8] = qHTS assay to identify small molecule agonists of the estrogen receptor alpha (ER-alpha) signaling pathway in the presence of an antagonist - cell viability counter screen (AID 1259386; active = well fitted curve in the direction sought with a large enough effect in the repeat runs; an effect the other way counts as inactive or inconclusive;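 note: cells exposed to compounds for 22 h at 37 °C before the viability read; nearly all actives have a fitted effect of over 30% in size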; note: potency is the fitted concentration of half-maximal effect)
Method in brief: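 ICI-182,780 at 10.0nM final accompanies the compound titration (15 concentrations, 22hr, 37C) on VM7Luc4E2 cells. The CellTiter-Fluor fluorescence readout runs in the same wells as the luciferase assay.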

[9] = target: Progesterone receptor (Homo sapiens) (UniProt P06401); assay: qHTS assay to identify small molecule agonists of the progesterone receptor (PR) signaling pathway (AID 1346784); note: nearly all actives have a fitted effect of over 30% in size
Method in brief: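 Reporter assay, GripTite PR-UAS-bla HEK 293T cells: 16 hr exposure to DMSO-dissolved compounds at 37C, 5% CO2, in steroid-depleted (2% charcoal-stripped FBS) medium; beta-lactamase measured by FRET fluorescence.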

[10] = target: Progesterone receptor (Homo sapiens) (UniProt P06401); assay: qHTS assay to identify small molecule antagonists of the progesterone receptor (PR) signaling pathway (AID 1346795; active = well fitted inhibition curve with a large enough effect in the signal ratio in the repeat runs, not every such curve was filed as active; the % refers to the signal ratio; note: potency is the fitted concentration of half-maximal effect)
Method in brief: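 Stimulus R5020 at 1 nM final; cells HEK293T PR-UAS-bla; medium with 2% charcoal-stripped FBS; compound exposure 16 hr at 37C, 5% CO2; detection by FRET beta-lactamase substrate, 2 hr, room temperature.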

[11] = qHTS assay to identify small molecule antagonists of the progesterone receptor (PR) signaling pathway - cell viability counter screen (AID 1346798; active = well fitted curve in the direction sought with a large enough effect in the repeat runs; an effect the other way counts as inactive or inconclusive; note: series mostly up to about 92 µM; nearly all actives have a fitted effect of over 50% in size)
Method in brief: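 In the same plates used for the beta-lactamase readout, cell viability of compound- and R5020-treated PR-UAS-bla HEK293T cells (16 hr, 37C) was assessed by CellTiter-Glo luminescence.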

[12] = qHTS assay to identify small molecule agonists of the progesterone receptor (PR) signaling pathway - cell viability counter screen (AID 1346799); note: nearly all actives have a fitted effect of over 45% in size; note: potency is the fitted concentration of half-maximal effect
Method in brief: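 Multiplexed viability read: CellTiter-Glo luminescence, 30 min RT, following LiveBLAzer FRET measurement on PR-UAS-bla HEK293T cells exposed to compounds 16 hr.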

[13] = qHTS assay to identify small molecule antagonists of the TGF-beta/Smad signaling pathway - cell viability counter screen (AID 1346824; active = well fitted curve in the direction sought with a large enough effect in the repeat runs; an effect the other way counts as inactive or inconclusive; note: nearly all actives have a fitted effect of over 50% in size)
Method in brief: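 SBE-bla HEK 293T cells, incubated overnight, then compound plus 0.25 ng/mL TGF-beta1 (stock added) for 5 hr at 37 C. Viability was read in the same wells by CellTiter-Glo luminescence after 30 min at room temperature.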

[14] = qHTS assay to identify small molecule agonists of the TGF-beta/Smad signaling pathway - cell viability counter screen (AID 1346829; active = well fitted curve in the direction sought with a large enough effect in the repeat runs; an effect the other way counts as inactive or inconclusive; note: top concentration of the series differs between compounds; nearly all actives have a fitted effect of over 45% in size)
Method in brief: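 After overnight seating at 37 C and 5% CO2, reporter cells got compounds for 5 hr and FRET substrate for 2 hr; cell viability then came from CellTiter-Glo luminescence.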

[15] = qHTS assay to identify small molecule agonists of the TGF-beta/Smad signaling pathway (AID 1346859; active = well fitted activation curve with a large enough effect in the signal ratio in the repeat runs, not every such curve was filed as active; the % refers to the signal ratio; note: series mostly up to about 77 µM)
Method in brief: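 Screening used HEK 293T SBE-bla cells at 4,000/well. Test agents: 5 hr, 37 C. Detection: FRET substrate, 2 hr RT, then excitation 405 nm with emissions at 460 and 530 nm.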

[16] = target: Thyrotropin-releasing hormone receptor (Homo sapiens) (UniProt P34981); assay: qHTS assay to identify small molecule antagonists of the thyrotropin-releasing hormone receptor (TRHR) signaling pathway (AID 1346877; active = well fitted inhibition curve with a large enough effect in the repeat runs, not every such curve was filed as active; note: series mostly up to about 51 µM)
Method in brief: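 Screening used HEK293 cells engineered with TRHR, with a brief 5 min room-temperature compound exposure preceding addition of TRH to 1 nM. The read-out was kinetic calcium-dye fluorescence, concentration-response from 15 doses in triplicate.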

[17] = qHTS assay to identify small molecule agonists or antagonists of the thyroid stimulating hormone receptor (TSHR) signaling pathway - wild type cell line counter screen (AID 1259384)
Method in brief: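 Wild-type Hek293 cells, 800/well, 18 h at 37C, then compound with Ro20-1724 for 30 min RT. cAMP by HTRF (cAMP-d2/anti-cAMP cryptate), 1 h RT, fluorescence read. 15 concentrations, triplicates.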

[18] = target: Thyrotropin-releasing hormone receptor (Homo sapiens) (UniProt P34981); assay: qHTS assay to identify small molecule agonists of the thyrotropin-releasing hormone receptor (TRHR) signaling pathway (AID 1346891); note: series mostly up to about 58 µM
Method in brief: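 Readout was intracellular calcium fluorescence in TRHR-Hek293 cells. Cells were incubated 18 h, dye-loaded 2 h at 37 °C, and treated with compound in agonist mode.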

[19] = target: Estrogen receptor beta (Homo sapiens) (UniProt Q92731); assay: qHTS assay to identify small molecule antagonists of the estrogen receptor beta (ER-beta) signaling pathway (AID 1259378; active = well fitted inhibition curve with a large enough effect in the signal ratio in the repeat runs, not every such curve was filed as active; the % refers to the signal ratio)
Method in brief: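 ER-beta-UAS-bla HEK293T cells in 2% charcoal-stripped FBS medium treated with compound plus 1nM final 17-beta-estradiol for 16 hr at 37C. Beta-lactamase reporter read by FRET substrate fluorescence after 2 hours at room temperature.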

Measured: Potency

Sequence of Estrogen receptor (Homo sapiens) (P03372 whole entry, looked up): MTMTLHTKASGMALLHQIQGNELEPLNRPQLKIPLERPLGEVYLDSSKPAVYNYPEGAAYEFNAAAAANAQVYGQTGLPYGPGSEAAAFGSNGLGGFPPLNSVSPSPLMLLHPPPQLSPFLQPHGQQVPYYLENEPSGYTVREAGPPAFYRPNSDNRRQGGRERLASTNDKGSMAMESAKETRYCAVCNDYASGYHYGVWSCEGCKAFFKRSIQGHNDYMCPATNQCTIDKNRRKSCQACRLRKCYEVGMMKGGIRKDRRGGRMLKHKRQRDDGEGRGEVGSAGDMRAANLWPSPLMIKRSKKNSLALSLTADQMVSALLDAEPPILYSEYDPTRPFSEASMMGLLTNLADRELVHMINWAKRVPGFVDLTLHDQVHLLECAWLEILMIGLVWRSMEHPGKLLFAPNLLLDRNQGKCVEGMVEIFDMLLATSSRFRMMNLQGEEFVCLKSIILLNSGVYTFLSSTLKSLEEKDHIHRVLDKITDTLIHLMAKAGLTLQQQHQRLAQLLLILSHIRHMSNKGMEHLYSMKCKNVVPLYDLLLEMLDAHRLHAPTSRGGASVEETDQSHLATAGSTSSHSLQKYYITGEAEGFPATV
Sequence of Estrogen receptor beta (Homo sapiens) (Q92731 whole entry, looked up): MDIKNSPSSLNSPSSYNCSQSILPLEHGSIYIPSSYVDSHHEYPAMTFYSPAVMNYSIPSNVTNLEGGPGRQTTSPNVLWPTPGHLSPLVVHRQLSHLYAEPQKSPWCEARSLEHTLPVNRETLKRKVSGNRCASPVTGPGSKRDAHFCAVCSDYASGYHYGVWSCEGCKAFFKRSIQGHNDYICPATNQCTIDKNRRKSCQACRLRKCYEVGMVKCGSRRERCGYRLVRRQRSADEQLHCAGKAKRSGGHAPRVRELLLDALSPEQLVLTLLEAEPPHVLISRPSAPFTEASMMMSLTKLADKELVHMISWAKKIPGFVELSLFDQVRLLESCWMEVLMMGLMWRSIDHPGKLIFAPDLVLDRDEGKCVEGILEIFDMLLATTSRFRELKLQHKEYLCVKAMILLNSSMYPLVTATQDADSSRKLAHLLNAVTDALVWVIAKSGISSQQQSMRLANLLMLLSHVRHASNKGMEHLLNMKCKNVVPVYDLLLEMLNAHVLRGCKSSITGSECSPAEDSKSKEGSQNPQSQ
Sequence of Thyrotropin-releasing hormone receptor (Homo sapiens) (P34981 whole entry, looked up): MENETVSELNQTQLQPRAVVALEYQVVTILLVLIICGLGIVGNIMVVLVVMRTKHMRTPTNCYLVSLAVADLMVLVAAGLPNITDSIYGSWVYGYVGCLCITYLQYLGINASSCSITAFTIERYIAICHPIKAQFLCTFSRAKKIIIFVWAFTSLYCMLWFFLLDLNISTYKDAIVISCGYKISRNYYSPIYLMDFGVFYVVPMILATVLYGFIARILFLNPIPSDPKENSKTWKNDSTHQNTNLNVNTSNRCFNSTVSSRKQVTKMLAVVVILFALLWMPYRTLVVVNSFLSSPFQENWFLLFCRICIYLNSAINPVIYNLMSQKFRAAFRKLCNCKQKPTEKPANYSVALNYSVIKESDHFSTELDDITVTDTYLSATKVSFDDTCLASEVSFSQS
Sequence of Thyrotropin receptor (Homo sapiens) (P16473 whole entry, looked up): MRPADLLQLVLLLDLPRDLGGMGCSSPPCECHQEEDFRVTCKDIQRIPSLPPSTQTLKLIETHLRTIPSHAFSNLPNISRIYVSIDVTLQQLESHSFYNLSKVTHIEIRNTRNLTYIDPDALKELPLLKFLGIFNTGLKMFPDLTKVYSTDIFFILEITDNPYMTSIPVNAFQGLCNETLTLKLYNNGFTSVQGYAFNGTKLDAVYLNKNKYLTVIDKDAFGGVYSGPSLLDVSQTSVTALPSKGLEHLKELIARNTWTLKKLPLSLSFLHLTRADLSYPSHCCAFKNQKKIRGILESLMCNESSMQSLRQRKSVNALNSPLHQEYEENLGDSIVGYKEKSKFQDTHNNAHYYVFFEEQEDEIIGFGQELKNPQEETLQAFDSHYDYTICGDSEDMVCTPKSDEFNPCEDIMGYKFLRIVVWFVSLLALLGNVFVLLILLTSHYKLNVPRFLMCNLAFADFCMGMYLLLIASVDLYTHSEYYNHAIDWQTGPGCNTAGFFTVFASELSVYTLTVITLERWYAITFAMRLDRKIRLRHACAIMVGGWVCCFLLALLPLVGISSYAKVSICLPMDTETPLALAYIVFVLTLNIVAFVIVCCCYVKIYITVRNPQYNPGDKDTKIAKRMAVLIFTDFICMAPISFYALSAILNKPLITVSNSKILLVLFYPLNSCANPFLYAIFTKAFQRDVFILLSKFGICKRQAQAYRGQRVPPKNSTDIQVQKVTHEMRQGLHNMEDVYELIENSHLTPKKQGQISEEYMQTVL
Sequence of Progesterone receptor (Homo sapiens) (P06401 whole entry, looked up): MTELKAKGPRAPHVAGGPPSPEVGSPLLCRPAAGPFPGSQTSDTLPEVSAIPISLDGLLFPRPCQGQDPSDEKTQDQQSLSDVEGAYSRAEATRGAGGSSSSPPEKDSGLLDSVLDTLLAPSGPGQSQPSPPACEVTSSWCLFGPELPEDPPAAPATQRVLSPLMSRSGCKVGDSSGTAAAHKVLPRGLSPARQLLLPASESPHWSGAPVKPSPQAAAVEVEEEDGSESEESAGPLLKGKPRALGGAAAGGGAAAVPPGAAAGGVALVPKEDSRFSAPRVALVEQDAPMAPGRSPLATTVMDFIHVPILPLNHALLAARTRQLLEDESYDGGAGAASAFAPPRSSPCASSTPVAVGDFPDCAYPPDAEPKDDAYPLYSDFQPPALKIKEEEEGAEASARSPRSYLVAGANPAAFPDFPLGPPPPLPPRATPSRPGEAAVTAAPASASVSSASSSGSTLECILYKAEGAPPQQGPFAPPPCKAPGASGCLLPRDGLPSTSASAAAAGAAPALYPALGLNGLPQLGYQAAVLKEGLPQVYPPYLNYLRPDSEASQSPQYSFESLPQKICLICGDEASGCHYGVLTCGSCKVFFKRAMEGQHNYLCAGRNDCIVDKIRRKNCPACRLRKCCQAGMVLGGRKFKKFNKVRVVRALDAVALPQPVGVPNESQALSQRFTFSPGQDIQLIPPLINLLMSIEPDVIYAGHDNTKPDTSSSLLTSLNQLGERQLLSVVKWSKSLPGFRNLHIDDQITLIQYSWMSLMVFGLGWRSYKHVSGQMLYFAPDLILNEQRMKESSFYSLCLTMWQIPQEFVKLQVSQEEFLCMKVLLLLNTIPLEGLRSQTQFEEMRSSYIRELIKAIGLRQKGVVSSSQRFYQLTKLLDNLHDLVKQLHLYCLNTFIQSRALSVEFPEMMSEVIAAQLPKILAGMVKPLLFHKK
Sequence of Androgen receptor (Homo sapiens) (P10275 whole entry, looked up): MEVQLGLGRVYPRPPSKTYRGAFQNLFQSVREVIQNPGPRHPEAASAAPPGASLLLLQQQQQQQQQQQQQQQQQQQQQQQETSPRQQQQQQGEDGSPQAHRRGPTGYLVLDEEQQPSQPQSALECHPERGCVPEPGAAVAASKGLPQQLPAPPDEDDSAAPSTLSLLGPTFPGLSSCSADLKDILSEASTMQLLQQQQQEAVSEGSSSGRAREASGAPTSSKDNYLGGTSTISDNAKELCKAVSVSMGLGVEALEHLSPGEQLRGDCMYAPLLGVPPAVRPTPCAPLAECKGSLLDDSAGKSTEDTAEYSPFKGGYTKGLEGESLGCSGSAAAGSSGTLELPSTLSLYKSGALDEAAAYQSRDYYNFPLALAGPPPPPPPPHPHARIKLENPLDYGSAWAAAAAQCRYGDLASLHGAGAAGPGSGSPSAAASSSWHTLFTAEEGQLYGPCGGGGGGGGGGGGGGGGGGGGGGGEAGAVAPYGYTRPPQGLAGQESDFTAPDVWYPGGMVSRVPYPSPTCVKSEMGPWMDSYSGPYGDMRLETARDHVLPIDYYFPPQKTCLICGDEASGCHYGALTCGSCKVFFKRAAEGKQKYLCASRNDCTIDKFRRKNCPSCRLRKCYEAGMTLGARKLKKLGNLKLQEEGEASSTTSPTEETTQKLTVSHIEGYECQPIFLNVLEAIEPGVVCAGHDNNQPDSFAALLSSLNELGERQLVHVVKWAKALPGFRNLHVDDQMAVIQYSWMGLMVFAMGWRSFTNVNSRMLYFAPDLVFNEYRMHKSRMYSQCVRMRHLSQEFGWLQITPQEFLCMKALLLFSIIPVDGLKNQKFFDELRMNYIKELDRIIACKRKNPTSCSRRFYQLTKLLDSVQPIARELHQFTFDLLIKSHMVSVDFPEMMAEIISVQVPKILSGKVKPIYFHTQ

CC(=O)NC1CCSC1=O (stereo unspecified)
not listed: [17] | [18] | [19]
inactive: all other assays above

COP(=S)(OC)Oc1ccc([N+](=O)[O-])cc1Cl
active: [2] 48.6 µM | [8] 48.6 µM
not listed: [11] | [19]
inactive: all other assays above

O=Cc1ccc(Cl)cc1Cl
not listed: [4] | [6] | [7] | [10] | [11] | [17]
inactive: all other assays above

CCOC(=O)C(Cl)C(C)=O (stereo unspecified)
not listed: [4] | [18] | [19]
inactive: all other assays above

O=C(CBr)c1ccccc1
active: [1] 34.6 µM
not listed: [4] | [19]
inactive: all other assays above

CCOP(=S)(OCC)Oc1nc(Cl)c(Cl)cc1Cl
active: [3] 38.6 µM | [7] 27.4 µM and 54.5 µM
61.3 µM (active) and inactive: [12]
not listed: [5] | [10] | [11] | [17]
inactive: all other assays above

O=S1OC[C@@H]2[C@H](CO1)[C@]1(Cl)C(Cl)=C(Cl)[C@@]2(Cl)C1(Cl)Cl (stereo partly specified)
active: [10] 30.6 µM
not listed: [16] | [18] | [19]
inactive: all other assays above

CO/N=C(/C(=O)OC)c1ccccc1COc1ccccc1C
active: [1] 4.33 µM | [2] 54.5 µM | [3] 15.4 µM
not listed: [10] | [12] | [14] | [15] | [19]
inactive: all other assays above

Cc1ccccc1C(=O)Nc1cccc(OC(C)C)c1
active: [1] 17.2 µM | [3] 19.3 µM
not listed: [5] | [10] | [11] | [12] | [16]
inactive: all other assays above

COc1c(C(C)(C)C)cc([N+](=O)[O-])c(C)c1[N+](=O)[O-]
not listed: [4] | [7] | [16] | [17] | [18]
inactive: all other assays above

CCCCN(N=O)C(=N)N[N+](=O)[O-]
active: [1] 27.9 µM
not listed: [6] | [7] | [17] | [19]
inactive: all other assays above

O=C(CCl)c1ccc(Cl)cc1Cl
inactive and 29.8 µM (active): [2]
active: [1] 5.96 µM | [3] 38.4 µM and 18.8 µM | [7] 23.7 µM
not listed: [5] | [19]
inactive: all other assays above

COC1=CC(=O)O[C@@H](CCc2ccccc2)C1
not listed: [6] | [10] | [15]
inactive: all other assays above

O=C1C(=O)c2cccc3cccc1c23
active: [1] 4.32 µM | [3] 43.2 µM
not listed: [4] | [10] | [18]
inactive: all other assays above
